# Measured values: PubChem BioAssay
# Where “and” joins values, the source holds several entries; their conditions need not be identical. Equal values may be shown once. Calls of active or inactive are those of the source.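 How the source made its calls, unless noted: active means thallium flux through the channel raised or lowered by more than 3 SD from vehicle-only wells, actives on both sides; inactive means the rest.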
# Experiments:
# [1] = blockers of polyQ-driven CASP3 activation – cell-based (AID 1583); settings: polyglutamine-induced caspase-3 activation, cell assay; stronger effect = higher value;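 tested at 10 µM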
# [2] = yeast 75Q aggregation reduction – 75Q-TubU reporter (AID 1593); settings: Yeast 75Q polyglutamine aggregation reporter
# [3] = blockers of cytochrome c efflux from mitochondria – biochemical, purified mitochondria (AID 1603); settings: stronger effect = lower value;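 further: mouse liver mitochondria challenged with calcium chloride; signal normalized to the plate average as 100%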
# [4] = polyglutamine aggregate formation blockers (AID 1604); settings: polyglutamine-induced protein aggregation inhibition assay; stronger effect = higher value; tested at 2.5 µM
# [5] = glutamate transport activators, MN-1 cells, MN-1 cell line (AID 1612); settings: MN-1 motor neuron cells, stronger effect = higher value;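 further: tested at 1 µM final; 0% = mean of DMSO vehicle wells on each plate; positive means more glutamate uptake than control and negative means less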
# [6] = signal quenchers or enhancers, Cy5 substrate/SSB – biochemical, NIH Clinical Collection, E. coli SSB, artefact control for HCV NS3 helicase inhibitor project (AID 743268; call rule not given here); settings: Cy5-oligo bound E. coli SSB, fluorescence interference
# [7] = test system: Hepatitis C virus NS3 helicase; assay: blockers of NS3h binding to DNA – biochemical, fluorescence polarization, NIH Clinical Collection, primary screen (AID 743270; call rule not given here); settings: NS3 helicase binding to Cy5-dT15 DNA, stronger effect = higher value, concentration not given here
# [8] = molecular target: Single-stranded DNA-binding protein (Escherichia coli (strain K12)) (UniProt P0AGE0); assay: SSB-ssDNA binding inhibitors – biochemical, fluorescence polarization, NIH Clinical Collection, counter-screen for HCV NS3 helicase inhibitor project (AID 743271; in the data active means inhibition above about 28%); settings: E. coli SSB-DNA binding, stronger effect = higher value, concentration not given here
# [9] = compounds distorting NS3 helicase fluorescence signal – biochemical, NIH Clinical Collection, artefact control for HCV NS3 helicase inhibitor project (AID 743272; call rule not given here;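 further: HCV NS3 helicase with a Cy5 labelled single stranded DNA probe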); settings: fluorescence interference counterscreen, HCV NS3 helicase assay; stronger effect = lower value
# [10] = galactose survival enhancers in mitochondrial complex I cybrids – cell-based, galactose medium, ATP luminescence, primary screen (AID 1645843;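 active means z-score of at least 1.8 in each of two replicates, scored against plate mean and spread of sample wells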;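 further: positive z means more ATP and so rescue of galactose-driven cybrid death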); settings: complex I mutant cybrid cells, 72 h, stronger effect = higher value
# [11] = test system: F380Y/beta4; assay: BK channel mutant inhibitors and activators – cell-based, U2OS BacMam, thallium flux, beta subunits, selectivity assay, profiling panel (AID 1259406); settings: U2OS BacMam BK variants, at 30 µM;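 further: initial slope of Thallos dye fluorescence rise after thallium is added; log ratio against the mean of 0.3% DMSO vehicle wells on the same plate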
# [12] = molecular target: Calcium-activated potassium channel subunit alpha-1 (Homo sapiens) + Leucine-rich repeat-containing protein 26 (Homo sapiens) (UniProt Q12791+Q2I0M4); assay: as above; settings: U2OS BacMam BK variants, F380Y/Slo1WT/gamma1, at 30 µM
# Calcium-activated potassium channel subunit alpha-1 (Homo sapiens) + Leucine-rich repeat-containing protein 26 (Homo sapiens), sequence (Q2I0M4 whole entry, looked up, one chain of several): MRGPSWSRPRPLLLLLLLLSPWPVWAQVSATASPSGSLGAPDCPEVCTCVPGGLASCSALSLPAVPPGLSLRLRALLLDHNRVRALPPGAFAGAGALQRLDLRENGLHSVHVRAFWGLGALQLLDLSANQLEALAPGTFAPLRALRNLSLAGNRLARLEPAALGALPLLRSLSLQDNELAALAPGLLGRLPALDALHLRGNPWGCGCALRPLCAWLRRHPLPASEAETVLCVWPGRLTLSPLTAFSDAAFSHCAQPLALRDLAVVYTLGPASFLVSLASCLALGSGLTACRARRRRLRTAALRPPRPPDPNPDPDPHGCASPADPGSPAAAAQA
# [13] = test system: R275C; assay: as above; settings: U2OS BacMam BK variants, at 30 µM
# [14] = test system: R275C/beta1; assay: as above; settings: U2OS BacMam BK variants, at 30 µM
# [15] = test system: R275C/beta2Delta; assay: as above; settings: U2OS BacMam BK variants, at 30 µM
# [16] = test system: R275C/beta4; assay: as above; settings: U2OS BacMam BK variants, at 30 µM
# [17] = test system: R275C/Slo1WT/beta2; assay: as above; settings: U2OS BacMam BK variants, at 30 µM
# [18] = growth inhibition, single agent or in combination, cell-based, chromothripsis tumors, cisplatin or BGB combos (AID 1671449; in the data active means inhibition above about 80%;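 further: cells exposed for 96 hours; 0% = vehicle DMSO and 100% = killing by high DMSO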); settings: LFS_MB_P medulloblastoma cells
# [19] = growth inhibition, single agent and combos, cell-based, chromothripsis tumors, cisplatin or BGB combos (AID 1671450; in the data active means inhibition above about 80%;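 further: cells exposed to compound for four days; 0% = vehicle DMSO and 100% = cell killing by high DMSO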); settings: HDN33 neuroblastoma cells, stronger effect = higher value
# [20] = growth inhibition, single agents and combos, HTB85, cell-based, BGB or cisplatin IC20 combos, synergistic combos for chromothripsis tumors (AID 1671453; in the data active means inhibition above about 80%;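 further: cells exposed for 96 hours before readout; 0% = vehicle DMSO and 100% = high DMSO killing control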); settings: HTB85 osteosarcoma cells, drug combinations, stronger effect = higher value
compound,measurement,setting,value
CCCc1cc(=O)[nH]c(=S)[nH]1,inhibition,[1],-28.5%
same,score,[2],1.06
same,cytochrome c release ratio,[3],1.02
same,inhibition of aggregation,[4],48%
same,glutamate uptake change,[5],4.57%
same,fluorescence ratio,[6],1.04 (inactive)
same,inhibition,[7],-1.36% (inactive)
same,inhibition,[8],0.29% (inactive)
same,fluorescence ratio,[9],0.97 (inactive)
same,z-score,[10],0.835 (inactive)
same,log fold change Tl+ flux,[11],0.0238 (inactive)
same,log fold change Tl+ flux,[12],0.00637 (inactive)
same,log fold change Tl+ flux,[13],-0.0214 (inactive)
same,log fold change Tl+ flux,[14],-0.00439 (inactive)
same,log fold change Tl+ flux,[15],-0.0158 (inactive)
same,log fold change Tl+ flux,[16],-0.0141 (inactive)
same,log fold change Tl+ flux,[17],0.0488 (inactive)
CC(C)C(=O)Nc1ccc([N+](=O)[O-])c(C(F)(F)F)c1,inhibition,[1],28.6%
same,score,[2],0.95
same,cytochrome c release ratio,[3],0.83
same,inhibition of aggregation,[4],22.5%
same,glutamate uptake change,[5],-7.31%
same,fluorescence ratio,[6],0.94 (inactive)
same,inhibition,[7],-1.36% (inactive)
same,inhibition,[8],2.57% (inactive)
same,fluorescence ratio,[9],0.88 (inactive)
same,z-score,[10],-0.565 (inactive) and -0.735 (inactive) and -1.1 (inactive)
same,log fold change Tl+ flux,[11],-0.0805 (inactive)
same,log fold change Tl+ flux,[12],-0.0492 (inactive)
same,log fold change Tl+ flux,[13],-0.0976 (active)
same,log fold change Tl+ flux,[14],-0.0165 (inactive)
same,log fold change Tl+ flux,[15],0.0539 (inactive)
same,log fold change Tl+ flux,[16],-0.0876 (inactive)
same,log fold change Tl+ flux,[17],-0.0286 (inactive)
COc1c(N2CCNC(C)C2)c(F)cc2c(=O)c(C(=O)O)cn(C3CC3)c12 (stereo unspecified),fluorescence ratio,[6],1.05 (inactive)
same,inhibition,[7],-8.64% (inactive)
same,inhibition,[8],-6.58% (inactive)
same,fluorescence ratio,[9],1.01 (inactive)
same,z-score,[10],0.695 (inactive) and -0.01 (inactive)
same,inhibition,"[18]; at 0.5 µM, stronger effect = higher value",-20.5% (inactive) and -4.2% (inactive)
same,inhibition,"[18]; measured here: combination with BGB IC20, at 0.005 µM",17.2% and 22.3%
same,inhibition,"[18]; measured here: combination with BGB IC40, at 0.005 µM",3.24% and -1.74%
same,inhibition,"[18]; measured here: combination with BGB IC40, at 0.05 µM",-33% and 5.75%
same,inhibition,"[18]; measured here: combination with cisplatin, at 0.5 µM, stronger effect = higher value",-33.3% and -6.41%
same,inhibition,"[18]; measured here: combination with cisplatin, at 5 µM, stronger effect = higher value",-5.09% and 4.8%
same,inhibition,"[19]; BGB combo, at 5 µM",-39.9% and 9.99%
same,inhibition,[19]; at 0.5 µM,-22% (inactive) and 8.9% (inactive)
same,inhibition,"[19]; cisplatin combo, at 5 µM",-25.7% and 17.8%
same,inhibition,"[19]; measured here: with BGB IC20 combination, at 0.5 µM",-19.2% and 9.8%
same,inhibition,"[19]; measured here: with cisplatin IC20 combination, at 0.5 µM",-37.3% and 8.47%
same,inhibition,"[19]; single agent, at 5 µM",-2.12% and 5.9%
same,inhibition,[20]; at 0.5 µM,-28.9% (inactive) and -4.45% (inactive)
same,inhibition,"[20]; measured here: with BGB IC20, at 0.5 µM",-22.5% and -1.96%
same,inhibition,"[20]; measured here: with BGB IC20, at 5 µM",-17.3% and -16.7%
same,inhibition,"[20]; measured here: with cisplatin IC20, at 0.5 µM",-35.1% and -12%
same,inhibition,"[20]; measured here: with cisplatin IC20, at 5 µM",-18.3% and -5.81%
same,inhibition,"[20]; single agent, at 5 µM",17.7% and -9.93%
same,log fold change Tl+ flux,[11],-0.0127 (inactive)
same,log fold change Tl+ flux,[12],0.0449 (inactive)
same,log fold change Tl+ flux,[13],-0.0278 (inactive)
same,log fold change Tl+ flux,[14],0.0168 (inactive)
same,log fold change Tl+ flux,[15],0.00178 (inactive)
same,log fold change Tl+ flux,[16],-0.00176 (inactive)
same,log fold change Tl+ flux,[17],0.05 (inactive)
CC(C[N+](C)(C)C)OC(N)=O (stereo unspecified),inhibition,[1],18.5%
same,score,[2],1.26
same,cytochrome c release ratio,[3],0.92
same,inhibition of aggregation,[4],-22.2%
same,glutamate uptake change,[5],-0.67%
same,fluorescence ratio,[6],1.06 (inactive)
same,inhibition,[7],-3.18% (inactive)
same,inhibition,[8],-1.24% (inactive)
same,fluorescence ratio,[9],1.01 (inactive)
same,z-score,[10],-0.115 (inactive) and 0.415 (inactive) and 0.59 (inactive)
same,log fold change Tl+ flux,[11],0.00469 (inactive)
same,log fold change Tl+ flux,[12],0.00848 (inactive)
same,log fold change Tl+ flux,[13],0.0156 (inactive)
same,log fold change Tl+ flux,[14],0.0122 (inactive)
same,log fold change Tl+ flux,[15],0.00284 (inactive)
same,log fold change Tl+ flux,[16],0.043 (inactive)
same,log fold change Tl+ flux,[17],0.0355 (inactive)
